# Results from PubChem BioAssay (NCI).
# About 83,000 compounds went through this panel and 20% of them were active in at least one assay; those are over-represented in the sample as a whole.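 Each cell line was grown in a 96-well plate and treated with one concentration of compound for 48 hours. Values below 10 were considered active.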 Values without a mark were called inactive. Calls of active or inactive are those of the source.
# Columns and labels:
# Assay in all cases: NCI-60 one-dose screen, 48 h (100 = growth as untreated, 0 = no growth, -100 = all killed)
# Conditions in all cases: 10 µM
# NCI-H23 lung = test system: NCI-H23 lung
# NCI-H226 lung = test system: NCI-H226 lung
# HOP-62 NSCLC = test system: HOP-62 NSCLC
# NCI-H460 lung = test system: NCI-H460 lung
# HOP-92 NSCLC = test system: HOP-92 NSCLC
# NCI-H522 lung = test system: NCI-H522 lung
# A549/ATCC NSCLC = test system: A549/ATCC NSCLC
# 786-0 renal = test system: 786-0 renal
# COLO 205 colon = test system: COLO 205 colon
# DU-145 prostate = test system: DU-145 prostate
# K-562 leukemia = test system: K-562 leukemia
# MALME-3M melanoma = test system: MALME-3M melanoma
# MDA-MB-231 breast = test system: MDA-MB-231 breast
# RXF 393 renal = test system: RXF 393 renal
# SF-268 CNS = test system: SF-268 CNS
# SF-295 CNS = test system: SF-295 CNS
# SF-539 CNS = test system: SF-539 CNS
# UACC-257 melanoma = test system: UACC-257 melanoma
# M14 melanoma = test system: M14 melanoma
SMILES,growth (NCI-H23 lung),growth (NCI-H226 lung),growth (HOP-62 NSCLC),growth (NCI-H460 lung),growth (HOP-92 NSCLC),growth (NCI-H522 lung),growth (A549/ATCC NSCLC),growth (786-0 renal),growth (COLO 205 colon),growth (DU-145 prostate),growth (K-562 leukemia),growth (MALME-3M melanoma),growth (MDA-MB-231 breast),growth (RXF 393 renal),growth (SF-268 CNS),growth (SF-295 CNS),growth (SF-539 CNS),growth (UACC-257 melanoma),growth (M14 melanoma)
COc1ccc(NC(=O)C2CC3C=CC2C3)c([N+](=O)[O-])c1 (centres undefined),96%,96.1%,100%,107%,81.9%,94.9%,93.8%,123%,115%,110%,88.9%,116%,93.3%,99.8%,102%,95.5%,98.6%,98.1%,130%
CCOC(=O)C(C)(c1ccccc1)c1ccccc1,106%,100%,95%,106%,98.6%,94.8%,92.9%,119%,120%,106%,113%,112%,111%,123%,104%,102%,97.7%,93.5%,102%
CN(C)CCCOc1cccc(NC2=C(Cl)C(=O)C(Nc3cccc(OCCCN(C)C)c3)=C(Cl)C2=O)c1,-67.1% (active),-70% (active),-85.1% (active),38.3%,-74.3% (active),-79.5% (active),52%,-94.2% (active),-79.7% (active),-97.7% (active),-29.7% (active),-74.8% (active),-73.6% (active),-88.8% (active),-62.6% (active),64.3%,-77.7% (active),-90.1% (active),–
Cc1c(Cl)cccc1NC(=O)CN1CCOCC1,95.9%,106%,93%,100%,118%,75.1%,106%,99.7%,108%,102%,91.6%,92.6%,106%,117%,97.1%,99.3%,106%,108%,94.9%
Oc1cccc(-c2nc3sccn3c2-c2ccncn2)c1,92.1%,94.4%,103%,97.8%,82.6%,98.9%,100%,95.7%,32.1%,106%,90%,-8.47% (active),81.4%,67.3%,106%,101%,98.8%,31%,–
COc1cccc(CNc2cccc3cn[nH]c23)c1O,94.9%,87.6%,95.3%,111%,72.3%,86.3%,90.6%,105%,110%,100%,126%,88.3%,72.8%,113%,106%,108%,94.7%,99%,–
CCOC(=O)c1cc(C(=O)c2cc(OC)cc(OC)c2)n2ncc3ccccc3c12,41.9%,59.1%,42.6%,7.07% (active),32.4%,2.64% (active),17.9%,5.34% (active),19.1%,46.4%,5.75% (active),41.9%,42.9%,29.1%,46.9%,8.71% (active),11.5%,49%,–
CCN(CC)CCNc1ccc(C)c2sc3cc(Cl)ccc3c(=O)c12,55%,75.2%,66.9%,1.44% (active),22%,42.7%,31.1%,43.3%,-67.3% (active),43.5%,-51% (active),-26.4% (active),-15.9% (active),12.9%,47%,70%,66.3%,-28.2% (active),–
COc1cc(OC)c2c(=O)c(O)c(-c3ccccc3)oc2c1,79.8%,69.3%,67.7%,53.5%,52%,72.5%,77.3%,70.8%,104%,70.7%,70.6%,101%,67.9%,67.6%,66.4%,98.3%,79.7%,84.2%,–
COc1cccc(N=Nc2cccc(OC)c2)c1,86.4%,90.5%,82.6%,103%,84%,73%,83.9%,91.3%,107%,112%,87.8%,101%,84%,91.2%,103%,92.8%,95.4%,90.9%,–
CCCCN(CCCC)C(=O)[C@H](CC)[C@@H]1CC[C@@H](C)[C@@H]([C@H](C)[C@@H](O)[C@@H](C)C(=O)[C@H](CC)C2O[C@]3(C=C[C@@H](O)[C@]4(CC[C@@](C)([C@H]5CC[C@](O)(CC)[C@H](C)O5)O4)O3)[C@H](C)C[C@@H]2C)O1 (some centres undefined),-11.8% (active),-2.42% (active),7.81% (active),-4.44% (active),-25.6% (active),-18.4% (active),9.11% (active),17.4%,-77.6% (active),35.4%,14.1%,-15.8% (active),-25.3% (active),-3.81% (active),19.6%,-10.4% (active),16.9%,0.418% (active),14.2%
O=C(O)c1ccc(-n2cc(CNc3ccc(Cl)cc3)c(-c3ccccc3)n2)cc1,98.4%,99.1%,111%,88.6%,99.9%,75.8%,84.6%,94.7%,97.8%,95.7%,77.5%,79.9%,88.6%,98.6%,100%,80.5%,82.6%,–,–
CC(C)N(CCOc1ccc(-c2nc3sccn3c2-c2ccnc(S(C)(=O)=O)n2)cc1)C(C)C,90.3%,87.7%,85.2%,102%,29.6%,-26.9% (active),105%,77.6%,86.8%,99.9%,62.9%,102%,75.4%,93.2%,96.3%,108%,95.4%,78.4%,112%
COc1cc(-c2nn(-c3cccc(NC(=O)NCCNS(=O)(=O)c4ccc(Cl)cc4)c3)cc2-c2ccncc2)ccc1Cl,12.4%,27.3%,32.9%,1.86% (active),-3.88% (active),7.66% (active),13.3%,6.74% (active),-64.2% (active),11.5%,2.85% (active),10.9%,-2.68% (active),-13.6% (active),13.1%,-44.8% (active),-38.5% (active),33%,-24.7% (active)
CCN(CCCNc1cc2c(c(N)c1S(=O)(=O)O)C(=O)c1ccccc1C2=O)c1ccccc1,89.3%,84.4%,92.1%,102%,112%,96.3%,104%,96.3%,109%,124%,101%,97%,88.9%,108%,109%,111%,98.4%,102%,98.3%
COc1cc2c(cc1NC(=O)C(F)(F)F)-c1ccc(NC(=O)C(F)(F)F)cc1C2,86.9%,47.9%,45.4%,97.8%,90.3%,99.2%,92.2%,98.6%,112%,93.4%,100%,83.7%,91.1%,35.7%,90.1%,83.4%,80.6%,109%,113%
CCOC(=O)c1cc(C(=O)c2cc(OC)c(OC)c(OC)c2)n2ccc(-c3cc[n+](CC(=O)c4cc(OC)c(OC)c(OC)c4)cc3)cc12,63.6%,90.8%,94.8%,-10.3% (active),46.2%,-21.5% (active),31.3%,-82.3% (active),43.7%,44.8%,-44.5% (active),63.1%,-22.8% (active),65.7%,-14.5% (active),94.3%,30.4%,92.5%,54.5%
